# According to PubChem BioAssay (NCATS):
# Results filed as inconclusive are left out. Calls of active or inactive are those of the source. Calls come from the whole dose curve; as a rule, active = well fitted inhibition curve with a large enough effect; inconclusive = small, poorly fitted or top-dose-only effect; inactive = no such curve, though single readings can be large or run the other way.
# Experiment: P-glycoprotein substrates identified in KB-3-1 adenocarcinoma cell line, qHTS therapeutic library screen (AID 1346986); note: nearly all actives have a fitted effect of over 60% in size;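 note: potency is for cytotoxicity meaning loss of cell viability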
# Conditions: KB-3-1 parental cells viability, CellTiter-Glo, 72 h; series mostly up to 44.5 µM; activity change, negative = cytotoxicity: at the top concentration
# How it was run: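 Resistance attributable to P-gp was assessed by comparing AC50 in KB-8-5-11 with parental KB-3-1 and by tariquidar reversal. Cells were exposed 72 h and viability read by CellTiter-Glo.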
# Potency is the fitted concentration of half-maximal effect.
SMILES,outcome,Potency
COc1c2c(c(C)c3c1C(=O)OC3)OC1(C)CC(O)C34OC(OC)(OC3(C)C)C(O)CC4(C)C1C2 (stereo not given),inactive [at 17.4 µM],
O=C1NC2CCc3nc4ccccc4c(=O)n3C2=Nc2ccccc21 (stereo not given),inactive,
C[C@@H]1O[C@@H](O[C@@H]2CO[C@@H](O[C@H]3CC[C@@]4(C)C(CC[C@]5(C)C4CC=C4[C@@H]6CC(C)(C)CC[C@]6(C(=O)O[C@@H]6O[C@H](CO)[C@@H](O)[C@H](O)[C@H]6O)CC[C@]45C)[C@]3(C)CO)[C@H](O)[C@H]2O[C@@H]2O[C@H](CO)[C@@H](O)[C@H](O)[C@H]2O)[C@H](O)[C@H](O)[C@H]1O (stereo not given in full),inactive [at 9.29 µM],
OC[C@H]1O[C@@H](OC(CCCCc2ccc(O)cc2)CCc2ccc(O)cc2)[C@H](O)[C@@H](O)[C@@H]1O (stereo not given in full),inactive [at 17.4 µM],
CC(=O)O[C@@H]1[C@@H](OC(=O)/C=C/c2ccccc2)[C@@H](OC(C)=O)[C@H](O[C@H]2[C@@H]3C=CO[C@@H](O[C@@H]4O[C@H](CO)[C@@H](O)[C@H](O)[C@H]4O)[C@@H]3[C@@]3(CO)O[C@@H]23)O[C@H]1C,inactive [at 17.4 µM],
CC1C(OC(=O)c2ccccc2)C(O)C2C(C(=O)O)=COC(OC3OC(CO)C(O)C(O)C3O)C12 (stereo not given),inactive [at 17.4 µM],
Cc1c2cc(c(C(=O)O)c1C)OC1OC(C(O)C(O)C1O)C(O)C(O)C1OC(O2)C(O)C(O)C1O (stereo not given),inactive [at 17.4 µM],
CC(=O)OC1C(O)C2C(C)C3=CC(=O)OC3(O)CC2C2(C)CCCC(C)(CO)C12 (stereo not given),inactive [at 17.4 µM],
CC(C)=CCC[C@](C)(O)[C@H]1CC[C@]2(C)[C@@H]1[C@H](O)CC1[C@@]3(C)CC[C@H](O)C(C)(C)C3[C@@H](O[C@@H]3O[C@H](CO)[C@@H](O)[C@H](O)[C@H]3O[C@@H]3OC[C@@H](O)[C@H](O)[C@H]3O)C[C@]12C (stereo not given in full),inactive [at 17.4 µM],
CCN1CCN(Cc2ccc(NC(=O)c3ccc(C)c(NC(=O)c4cncc(-c5cccs5)c4)c3)cc2C(F)(F)F)CC1,,2060 nM (active)
C[C@@H]1O[C@@H](O[C@H]2[C@H](O[C@H]3[C@H](O[C@H]4CC[C@@]5(C)C(CC[C@]6(C)C5CC=C5[C@@H]7CC(C)(C)CC[C@]7(C(=O)O[C@@H]7O[C@H](CO)[C@@H](O[C@@H]8O[C@@H](C)[C@H](O)[C@@H](O)[C@H]8O)[C@H](O)[C@H]7O)CC[C@]56C)C4(C)C)OC[C@H](O)[C@@H]3O)O[C@H](CO)[C@@H](O)[C@@H]2O)[C@H](O)[C@H](O)[C@H]1O (stereo not given in full),inactive [at 9.29 µM],
COc1cc2c(cc1O)[C@H](c1ccc(O[C@@H]3O[C@H](CO)[C@@H](O)[C@H](O)[C@H]3O)c(OC)c1)[C@@H](CO)[C@](O)(CO)C2,inactive [at 17.4 µM],
COc1cc(O)c2c(c1)C1=CC(O)C(O)CC1(C)OC2=O (stereo not given),inactive,
CCOC(=O)C(CCc1ccccc1)NC(C)C(=O)N1C(=O)N(C)CC1C(=O)O (stereo not given),inactive,
COC(=O)C1=COC(OC2OC(CO)C(O)C(O)C2O)C2C1C=CC2(O)CO (stereo not given),inactive [at 17.4 µM],
C=C1C(O)C[C@@H]2C(C(=O)O)=CO[C@@H](O[C@@H]3O[C@H](CO)[C@@H](O)[C@H](O)[C@H]3OC(=O)c3ccc(O)cc3)[C@H]12 (stereo not given in full),inactive [at 17.4 µM],
C=C1CC2C(C)(CCC(=O)O)C(C(C)(C)O)CCC2(C)C2C(=O)OC(C)(C(=O)OC)C(=O)C12C (stereo not given),inactive [at 17.4 µM],
C/C1=C\CC[C@H](C)CCO[C@@H]2O[C@H](CO[C@@H]3OC[C@](O)(COC1=O)[C@H]3O)[C@@H](O)[C@H](O)[C@H]2O,inactive [at 17.4 µM],
COc1cc(Nc2nc3ccccc3nc2NS(=O)(=O)c2ccc(NC(=O)c3ccc(OC)c(C)c3)cc2)cc(OC)c1,inactive,
CC(C)(C)NS(=O)(=O)c1cncc(-c2cc(F)c3nc(N)nn3c2)c1,inactive,
CC(O)(CC(=O)O)CC(=O)OCc1ccc(O[C@@H]2O[C@H](CO)[C@@H](O)[C@H](O)[C@H]2O)cc1 (stereo not given in full),inactive [at 17.4 µM],
CC1(C)C=CN2C(=O)C3=CCCN3C(=O)[C@@H]2C[C@@]12Nc1ccccc1C2=O,inactive,
COc1c2c(c(C)c3c1C(=O)OC3)O[C@@]1(C)CC(O)C(C(C)(C)O)[C@](C)(CCC(=O)O)[C@H]1C2 (stereo not given in full),inactive [at 17.4 µM],
C=C1[C@H](OC(C)=O)[C@H]2[C@@H](OC(C)=O)[C@](C)(OC(C)=O)C[C@]2(OC(C)=O)C(=O)[C@H](C)/C=C/C(C)(C)C(=O)[C@H](OC(=O)C(C)CC)[C@H]1OC(C)=O (stereo not given in full),inactive [at 17.4 µM],
CC(=O)c1c(O)cc(O[C@@H]2O[C@H](CO)[C@@H](O)[C@H](O)[C@H]2O)cc1O,inactive,
